Compounds without any hit were thinned out: in the full panel of roughly 83,000, 20% have a hit.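 A percent growth of 40 corresponds to 60% growth inhibition; 0 means no net growth; -100 means all cells died. Active threshold: below 10.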 Unmarked numbers belong to inactive results. Calls of active or inactive are those of the source.
Assays:
Test in all cases: NCI-60 one-dose screen, 48 h (100 = growth as untreated, 0 = no growth, -100 = all killed)
Conditions in all cases: 10 µM unless noted
EKVX NSCLC = test system: EKVX NSCLC
SN12C renal = test system: SN12C renal
UO-31 renal = test system: UO-31 renal
TK-10 renal = test system: TK-10 renal
A498 renal = test system: A498 renal
CCRF-CEM leukemia = test system: CCRF-CEM leukemia
MOLT-4 leukemia = test system: MOLT-4 leukemia
SR leukemia = test system: SR leukemia
ACHN renal = test system: ACHN renal

Structure (SMILES)	growth (EKVX NSCLC)	growth (SN12C renal)	growth (UO-31 renal)	growth (TK-10 renal)	growth (A498 renal)	growth (CCRF-CEM leukemia)	growth (MOLT-4 leukemia)	growth (SR leukemia)	growth (ACHN renal)
COc1ccc2c(c1)C1(C(=O)N2)C(C#N)=C(c2ccccc2)Nc2c1c(-c1ccccc1)nn2-c1ccccc1 (stereo not given)	78.4%	1.61% (active)	80.1%	90.7%	50.1%	16.6%	38.2%	21.5%	–
Nc1ccc(C2=NN(C(=O)c3cc(-c4ccc(Cl)cc4)nc4ccccc34)C(c3ccccc3)C2)cc1 (stereo not given)	40.4%	51.2%	49.5%	58.5%	30%	24.1%	41.2%	25.9%	51.5%
CCCCc1n(Cc2ccc3ccccc3n2)cc[n+]1Cc1ccc2ccccc2c1	41.7%	1.13% (active)	69.2%	-5.08% (active)	7.02% (active)	6.45% (active)	4.42% (active)	-27.1% (active)	61.2%
CCOc1ccccc1C(=O)/C=C/c1cc2ccccc2[nH]c1=O	-1.6% (active)	-20.9% (active)	-97.7% (active)	15%	-14.7% (active)	-0.719% (active)	5.16% (active)	4% (active)	-5.01% (active)
COc1cc2c(Nc3ccc(NC(=O)Nc4ccc(Cl)c(C(F)(F)F)c4)c(Cl)c3)ncnc2cc1OCCCN1CCN(C)CC1	52.5%	18.6%	54.9%	20.5%	39.7%	-15.4% (active)	-43.7% (active)	-40.5% (active)	35%
N#CCNc1ccc(C(=O)O)cc1	104%	103%	101%	97.4%	106%	99.3%	96.3%	99.2%	111%
CNCc1cccc2c1OCCOCCOCCN(CCN1CCOCC1)S(=O)(=O)c1ccc(cc1)-c1cnc(N)c(n1)C(=O)N2	74.8%	68.4%	55.6%	43.9%	44.4%	18%	-1.99% (active)	–	36.7%
O=C(/C(=C/c1ccc([N+](=O)[O-])cc1)SCc1ccc(F)cc1)c1ccc(Cl)cc1	57.7%	56%	44.8%	97.2%	70.9%	6.19% (active)	7.7% (active)	0.0981% (active)	60.7%
NS(=O)(=O)c1ccc(-n2ncc(NC(=O)Nc3ccc(S(=O)(=O)Nc4nccs4)cc3)c2-c2ccccc2)cc1	100%	98.8%	97.5%	95.9%	112%	97.7%	100%	103%	96.5%
CCOC(=O)c1sc(/N=C2\NC(=O)/C(=C/c3ccc(N4CCN(C)CC4)cc3)S2)nc1C	96.7%	111%	84.6%	116%	111%	91.7%	88.9%	101%	108%
NC(=O)C(O)(c1ccccc1)c1ccccc1	–	99%	93.8%	97.3%	84.9%	87.9%	98.6%	83%	108%
C#CC[C@@H]1C[C@]2(C)[C@H]3CC[C@@H]4[C@H]5[C@H](C(=C)C)CC[C@]5(C(=O)O)CC[C@@]4(C)[C@]3(C)CC[C@H]2C(C)(C)[C@H]1O	–	39.3%	23.5%	85.7%	82.7%	34.1%	26.8%	45.5%	6.77% (active)
CC(=O)Oc1ccc(O)cc1	103%	99.9%	91.2%	112%	100%	64.3%	4.64% (active)	87.7%	97.8%
O=C1C(Cl)=C(Nc2ccc3c(c2NC2=C(Cl)C(=O)c4ccccc4C2=O)C(=O)c2ccccc2C3=O)C(=O)c2ccccc21	34.5%	4.99% (active)	23.1%	77.3%	50.5%	17.8%	8.53% (active)	13.3%	29.2%
COc1ccc(/C=C/C(=O)c2ccc(NC(=O)CSc3nnc(-c4ccc(OC)c(OC)c4)n3-c3ccccc3)cc2)cc1	66%	40.5%	-81.3% (active)	101%	93.5%	-20.9% (active)	10.8%	-38.2% (active)	59.9%
CC1(C)Cc2c(Br)c(Br)c(Br)c(OCC(O)CN3CCOCC3)c2O1 (stereo not given)	102%	104%	-87.3% (active)	67%	84.3%	9.89% (active)	40.1%	24.9%	93.4%
Nc1n[nH]c2cccc(C#Cc3cccc(NC(=O)c4cc(N5CCOCC5)cc(C(F)(F)F)c4)c3)c12	59.9%	57.6%	17.5%	36.5%	-5.08% (active)	44.2%	30.4%	43.5%	25.3%
C=C1C(=O)O[C@H]2[C@H]1CC/C(COC(=O)CCC(=O)OC/C1=C/CC[C@@]3(C)O[C@H]3[C@H]3OC(=O)C(=C)[C@@H]3CC1)=C\CC[C@@]1(C)O[C@@H]21	44.5%	5.32% (active)	0.355% (active)	25%	114%	-8.57% (active)	1.24% (active)	0.484% (active)	-21.8% (active)
C=C1C(=O)O[C@H]2[C@H]1CC/C(COC(=O)N1CCC[C@H]1C(=O)Nc1ccc(OC)c(C(N)=O)c1O)=C\CC[C@@]1(C)O[C@@H]21	77%	12.9%	41.2%	-4.11% (active)	87.9%	-12.6% (active)	8.14% (active)	13.9%	30.6%
O=C(O)C(C(=O)O)c1cccc2ccccc12	108%	100%	88.5%	89.3%	85.6%	92.2%	94.4%	90.6%	105%
COc1ccc(C2=NN(c3ccc(S(N)(=O)=O)cc3)C(c3ccc(Cl)cc3)C2)c(O)c1 (stereo not given)	56%	73%	60.3%	53.7%	47.2%	26.8%	32.5%	16.1%	65%
CCOC(=O)C(=Cc1c(-c2ccccc2)[nH]c2ccccc12)C(=O)OCC	71.1%	65.6%	33.5%	92.2%	74.1%	4.23% (active)	1.38% (active)	10%	–
Cc1cccc(C)c1NCc1nnc(-c2ccco2)o1	81.5%	94.8%	65.1%	123%	96.5%	91.4%	88.8%	85.7%	101%
CCO/C=N/S(=O)(=O)c1cc2c(cc1Cl)NC=NS2(=O)=O	103%	104%	89.1%	101%	106%	95.7%	109%	–	112%
CC(C)(C)CC(C)(C)Cc1ccc(OCCOCC[N+](C)(C)Cc2ccccc2)cc1	74.7%	8.79% (active)	97.1%	49.4%	63.8%	10%	7.43% (active)	-27.8% (active)	97.4%
COc1cc(C)ccc1Oc1nc(Nc2ccc(N3CCOCC3)cc2)ncc1N=Cc1cc(C(F)(F)F)cc(C(F)(F)F)c1	81.7%	80.3%	47.6%	81.6%	58.8%	82%	44.7%	49.7%	56.3%
COc1ccc(-c2[nH]c3ccccc3c2C=C(C#N)C#N)cc1	12.4%	44.6%	59.1%	35.5%	-7.34% (active)	-5.77% (active)	-14.2% (active)	-27.8% (active)	–
c1cc(CNC23CC4CC(CC(C4)C2)C3)cc(C[N+](Cc2cccc(CNC34CC5CC(CC(C5)C3)C4)c2)(Cc2cccc(CNC34CC5CC(CC(C5)C3)C4)c2)Cc2cccc(CNC34CC5CC(CC(C5)C3)C4)c2)c1 (stereo not given)	30.7% [42 µM]	7.96% [42 µM] (active)	-8.13% [42 µM] (active)	27.1% [42 µM]	50.1% [42 µM]	3.92% [42 µM] (active)	-21.9% [42 µM] (active)	9.46% [42 µM] (active)	-9.81% [42 µM] (active)

— PubChem BioAssay (NCI)
